# RORgamma inh – blocks mouse ROR gamma transcriptional activity. Drosophila S2 Gal4-RORgamma UAS-luciferase reporter, 20 h. 5.4% of 310,000 active. P51450. Potency, µM (top dose mostly 53.6 µM), inactives show at the top dose activity change, negative = inhibition, hits mostly inhibitors. AID 2551; further: on the % scale 0 is the no-effect control and ±100 the full control effect; nearly all actives have a fitted effect of over 60% in size
# Target sequence (P51450 whole entry, looked up, the tested form may be a part): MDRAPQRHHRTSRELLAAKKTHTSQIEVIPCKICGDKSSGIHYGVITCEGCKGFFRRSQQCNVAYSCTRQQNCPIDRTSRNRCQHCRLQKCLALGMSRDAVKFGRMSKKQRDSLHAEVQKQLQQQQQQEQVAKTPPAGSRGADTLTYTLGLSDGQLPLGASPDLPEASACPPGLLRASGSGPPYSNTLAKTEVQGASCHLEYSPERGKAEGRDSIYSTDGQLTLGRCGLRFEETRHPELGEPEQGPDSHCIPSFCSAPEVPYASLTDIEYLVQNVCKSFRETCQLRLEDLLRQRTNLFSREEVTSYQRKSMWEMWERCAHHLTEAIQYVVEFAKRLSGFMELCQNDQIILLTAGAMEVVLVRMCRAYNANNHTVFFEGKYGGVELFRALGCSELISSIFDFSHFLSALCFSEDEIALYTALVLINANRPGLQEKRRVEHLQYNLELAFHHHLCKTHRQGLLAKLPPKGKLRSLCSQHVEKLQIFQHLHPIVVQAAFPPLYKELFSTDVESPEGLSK
#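 In this cell-based reporter format, copper sulfate (700 uM final) drives Gal4–ROR gamma fusion expression from a metallothionein promoter in Drosophila Schneider cells; compounds preincubated 1 hr, reporter read after 20 hr at ambient temperature.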
# Gal4-VP16 FLuc – counter-screen for ROR gamma inhibitors: Gal4-VP16 reporter | 3.5% of 310,000 active | Drosophila S2 Gal4-VP16 UAS-luciferase, luminescence, 20 h | Potency, µM (doses to about 53.6 µM), inactives show at the top dose activity, negative = inhibition, actives largely listed as inhibitors;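 further: Gal4-VP16 expression switched on by copper sulfate through the metallothionein promoter; on the % scale 0 is the no-effect control and ±100 the full control effect; nearly all actives have a fitted effect of over 50% in size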
# ATXN2 expr inh – reduces ATXN2 reporter expression in HEK-293 cells; HEK-293 ATXN2-luciferase reporter, luminescence, 24 h; Potency, µM (highest dose often 57 µM), inactives show top-dose activity change, negative = inhibition, actives largely listed as inhibitors; 0.72% of 360,000 active; further: on the % scale 0 is the no-effect control and ±100 the full control effect; nearly all actives have a fitted effect of over 55% in size
#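 ATXN2-luciferase reporter cells (luciferase flanked by upstream and downstream ATXN2 gene portions) were treated 24 h at 37 °C with compounds at up to 57 uM. SteadyGlo luminescence gave expression; GF-AFC fluorescence gave viability.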
# TGFb SMAD3 inh – blocks TGF-b signaling; 1.2% of 410,000 active; HepG2 CAGA-GFP TGF-b/SMAD3 reporter, GFP fluorescence, 18 h; TGF-beta stimulated, 500 pg/mL final; AID 588855; Potency, µM (doses to about 46.1 µM), without a hit: at the top dose activity, negative = inhibition, actives largely listed as inhibitors; further: on the % scale 0 is the no-effect control and ±100 the full control effect; nearly all actives have a fitted effect of over 65% in size
#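 Using HEPG2 CAGA-GFP reporter cells at 1000 cells/well, we pinned test compounds, stimulated with recombinant TGF-beta (500 pg/mL final) and measured total well GFP after 18 h.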
# S2 tox – reduces viability in counter-screen for ATXN expression inhibitors. S2 cells (HEK-293 line with an ATXN2-luciferase reporter) viability, CellTiter-Fluor protease fluorescence, 24 h. Potency, µM (series often up to 56.7 µM), hits mostly cytotoxic. 0.49% of 400,000 active; further: nearly all actives have a fitted effect of over 40% in size
# HepG2 tox – kills HepG2 cells in TGF-b inhibitor counter-screen | HepG2 CAGA-GFP viability, ATP luminescence, 18 h | 0.76% of 410,000 active | AID 588856 | Potency, µM (titrated, usually from 46.1 µM), for the others: top-dose activity change, negative = cytotoxicity, most hits filed as cytotoxic
#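 CellTiter-Glo luminescence gave cytotoxicity after 18 hours at 37 degrees C. The cells were HepG2 CAGA-GFP in 1% FBS DMEM, stimulated with 500 pg/mL TGF-beta after compound addition. %Activity was normalised to no-cell wells (complete cell-killing) and DMSO (no toxicity), and curves were fitted and classified.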
# * hit, by the source's call; i = inactive; ? = inconclusive; / = no result shown. Hits are enriched below; roughly 6.1% of the tested compounds scored in any of these assays. The call rests on the fitted dose curve; in most records, active means well fitted curve in the direction sought with a large enough effect; inconclusive means small, poorly fitted or top-dose-only effect, or another doubt; inactive means no such curve, though single readings can be large; an effect the other way counts as inactive or inconclusive. Potency means the concentration at half of the fitted maximal effect.
SMILES,RORgamma inh,Gal4-VP16 FLuc,ATXN2 expr inh,TGFb SMAD3 inh,S2 tox,HepG2 tox
CCCn1c(SC(C(=O)Nc2cc(C)ccc2OC)c2ccccc2)nc2ccccc2c1=O (centres undefined),20µM*,?,2.5%,5.8%,i,10.5%
N#CC1=C(N)Oc2n[nH]c(-c3ccccn3)c2C1c1c(F)cccc1Cl (centres undefined),3.16µM*,8.91µM*,18.5%,-0.4%,i,-36.9%
COc1ccccc1CNc1nc(NCc2ccc(C(C)C)cc2)c2sccc2n1,/,/,31.6µM*,?,/,-100.8%
O/N=C(/CI)c1ccc2ccccc2c1,/,/,/,1.4%,/,0.3%
O=C(NCc1ccccn1)c1cnn(-c2nccc(-c3ccccc3F)n2)c1C1CC1,/,/,/,/,i,/
COc1ccc(CN2CCOc3ccc(CN4CCC(Oc5cccnc5)CC4)cc3C2)c(F)c1,/,/,/,/,i,/
COc1cc(Cl)c(C)cc1NC(c1ccccc1)c1nnc(-c2ccccc2Cl)o1 (centres undefined),/,/,/,17.8µM*,/,-35.4%
CN(CC(=O)Nc1ccncc1)S(=O)(=O)c1ccc(Br)cc1,6.5%,-8.3%,-14.8%,7.6%,i,-20.2%
COc1ccc(NC(=O)/C(C#N)=C\c2ccc(-c3cccc(C(=O)O)c3C)o2)cc1,3.98µM*,?,6.3%,-20.0%,?,-12.5%
CC(C)C[C@H](NC(=O)c1nc[nH]c1C(=O)NCCNC(=O)OC(C)(C)C)C(=O)CNCCNC(=O)c1[nH]cnc1C(=O)N[C@@H](C)C(=O)OC(C)(C)C,/,/,7.4%,9.4%,i,3.4%
Fc1cccc(-c2n[nH]c(=S)n2-c2ccccc2)c1,8.91µM*,7.94µM*,/,-28.4%,i,-5.5%
CC(=O)Oc1c(C)c2c3c(c1OC(C)=O)[C@@H](C)CC[C@@H]3[C@@H](C)C[C@H]2C=C(C)C,/,/,6.0%,-27.9%,i,-9.4%
O=C(/C=C/c1cc(Br)ccc1O)c1ccco1,?,?,?,?,/,11.2µM*
c1ccc(COc2ccc(-c3sc(Nc4ccccc4)n[n+]3-c3ccccc3)cc2)cc1,-31.4%,?,/,/,/,/
COc1ccc(C(=O)N/N=C(\c2ccccc2)c2ccccn2)cc1,0.708µM*,0.501µM*,3.16µM*,?,10µM*,-7.1%
COc1cc(/C=C/[N+](=O)[O-])ccc1OC(=O)c1cc2ccccc2oc1=O,15.8µM*,7.08µM*,4.0%,3.1%,i,-1.2%
Cc1cc(C)nc(Nc2ccc(N3CCOCC3)cc2)n1,5.4%,-9.6%,42.6%,9.8%,i,5.9%
O=C1NC[C@H](Cc2ccccc2)N(C[C@H]2CCCN2C[C@H](Cc2ccccc2)N2C[C@H](Cc3ccccc3)N(CC3CCCCC3)C(=O)C2=O)C1=O,/,/,?,?,17.8µM*,7.08µM*
CCC1CN(CCNC(=O)c2ccc3c(c2)OCO3)Cc2cc(OC)ccc2O1 (centres undefined),/,/,/,/,i,/
Cc1ccc(C)c(C(=O)Nc2nc3ccccc3[nH]2)c1,-30.2%,-4.3%,-18.3%,13.8%,i,-1.1%
Clc1ccc(CN2C3=NCCN3c3ccccc32)cc1Cl,17.8µM*,-15.9%,?,0.0%,i,-58.5%
Oc1c(CN2CCCCC2)ccc2cccnc12,/,/,?,?,?,-31.1%
COc1ccc(/C=N\NC(=O)CCc2c(C)n[nH]c2C)c(OC)c1OC,-4.4%,-9.8%,/,3.3%,i,3.1%
O=C1/C(=C/c2ccccc2)CN(C(=O)CCN2CCOCC2)C/C1=C\c1ccccc1,/,/,26.7µM*,2.24µM*,21.2µM*,15.8µM*
Clc1ccc(CCNc2ncnc3nc[nH]c23)cc1,-21.8%,11.2µM*,-4.3%,-0.4%,i,-18.3%
O=C(NCc1ccc(F)cc1)C(=O)NCC(c1ccco1)S(=O)(=O)c1cccs1 (centres undefined),/,/,/,?,/,-8.9%
CN1CCN(c2ncc3c(n2)CCN(Cc2cc(Br)cs2)C3)CC1,/,/,-10.6%,20.3%,?,-17.7%
O=C(Nc1ccc(-c2cn3cccnc3n2)cc1)c1cc(Br)ccc1Cl,/,/,-2.7%,?,i,-9.9%
